Source: PubChem
M1 agonist: M1 muscarinic receptor agonism; 64,000 compounds, 3% hits; CHO-M1 cells, Fluo-4 calcium fluorescence, agonist mode; stronger effect = higher value; B-score at 10 µM;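 active = fluorescence rise, raw or as B-score row- and column-corrected plate score, outside the 99.7% band of its plate's samples, either direction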
mHtt clearance: compounds clearing mutant huntingtin protein | HeLa Exon1htt(103Q)mCFP, aggregate imaging; zero = plate's median compound well | 47,000 compounds, 0.42% hits | inhibition, % at 1.5 µM | AID 853;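 active = inhibition of aggregate fluorescence above about 70%, also judged a hit by eye on the cell image, limit read from the data, passing the limit was not always enough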;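 note: cells exposed to compound for three days before fixation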
D1 allo mod: D1 dopamine receptor (human) allosteric modulation. HEK293 D1, CRE-luciferase, dopamine EC30 potentiation; actives deviate in either direction. P21728. B-score at 10 µM. 58,000 compounds, 5.9% hits. AID 641;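 active = luminescence count or its row- and column-corrected plate score outside the 99.7% band of the plate's sample wells, on either side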
Target sequence (P21728 whole entry, looked up): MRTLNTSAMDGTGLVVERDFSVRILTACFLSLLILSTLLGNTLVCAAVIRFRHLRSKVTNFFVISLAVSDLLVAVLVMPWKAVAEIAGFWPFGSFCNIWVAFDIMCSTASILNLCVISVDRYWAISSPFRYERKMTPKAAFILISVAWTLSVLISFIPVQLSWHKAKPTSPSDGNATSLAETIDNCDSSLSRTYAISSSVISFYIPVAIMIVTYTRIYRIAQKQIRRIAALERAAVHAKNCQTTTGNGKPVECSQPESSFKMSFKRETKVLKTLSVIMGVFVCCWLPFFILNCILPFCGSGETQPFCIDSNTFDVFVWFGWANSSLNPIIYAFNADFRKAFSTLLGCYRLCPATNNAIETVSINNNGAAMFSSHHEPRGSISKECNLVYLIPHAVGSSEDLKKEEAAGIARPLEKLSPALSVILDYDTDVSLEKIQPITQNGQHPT
M1 antag: blocks the rat M1 muscarinic receptor response to acetylcholine | P08482 | CHO-M1 cells, Fluo-4 calcium, ACh EC80 antagonist mode; stronger effect = lower value | B-score at 10 µM | 64,000 compounds, 3.4% hits;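 active = calcium fluorescence response, raw or row-and-column corrected B-score, differing from the plate sample mean either way at a set confidence level, mostly lower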
D1 PAM confirm: confirmation of human D1 dopamine receptor allosteric modulators. luminescence at 10 µM. shares compounds with D1 allo mod. HEK293 D1 CRE-luciferase, dopamine EC30 potentiation; stronger effect = higher value. 2,200 compounds, 88% hits;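 active = luminescence in either of two replicates above the same-plate mean plus 3 SD of the low-dose dopamine control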
D1 ag no DA: secondary test of D1 modulators: activity without dopamine; shares compounds with D1 allo mod; HEK293 D1 CRE-luciferase, luminescence, no dopamine; stronger effect = higher value; luminescence at 10 µM; 1,900 compounds, 0.8% hits; AID 646; in the data active = luminescence above about 3900
Isoprot counter: counter-screen for D1 modulators: isoproterenol response in HEK293 cells. shares compounds with D1 allo mod. HEK293 D1 CRE-luciferase, isoproterenol EC30 counter-screen; stronger effect = higher value. luminescence at 10 µM. 2,200 compounds, 63% hits. AID 647;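 active = luminescence in either replicate above plate mean of wells with a partly effective reference agonist dose plus 3 SD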;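 note: isoproterenol raises cAMP through native beta-adrenoceptor Gs so signal bypasses D1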
* marks the source's active call; other numbers are inactive results; ? = inconclusive; · = not tested or not shown. An excerpt weighted towards active compounds, which were near 9.1% of everything screened.

SMILES	M1 agonist	mHtt clearance	D1 allo mod	M1 antag	D1 PAM confirm	D1 ag no DA	Isoprot counter
c1ccc(-n2c(SCC3CCCCO3)nnc2-c2cnccn2)cc1 (configuration not stated)	-0.00548	-20.4	1.72	0.646	·	·	·
N#Cc1cccc(-c2nnc(SCc3ccccc3C#N)o2)c1	·	·	2.74*	·	5456	1604	3568*
COC(=O)CN(C#N)c1nc(OC)nc(N(C)C)n1	-0.405	56.6	-0.755	-0.328	·	·	·
N#Cc1nc(N2CCCCC2)nc(N2CCOCC2)n1	-0.138	·	7.48*	-1.36	9460*	·	3104*
COc1c(S(=O)(=O)N2CCCC2)ccc(Cl)c1Cl	0.0257	?	5.41*	-0.00545	10616*	1728	3288*
Oc1ccc(-c2nc(-c3ccc(O)c(O)c3)cs2)cc1	·	·	6.66*	·	7572*	2480	5252*
O=C1N2CCCc3cccc(c32)C12Nc1ccccc1S2 (configuration not stated)	-0.0155	-62.1	0.308	0.141	·	·	·
COC(=O)CSc1nnc(-c2cccs2)n1-c1ccc(Cl)cc1	0.639	-3.9	2.83*	0.00916	9056*	·	2668*
N#CC1=C(N)Oc2n[nH]c(-c3cccs3)c2C1c1ccsc1 (configuration not stated)	0.427	-10.8	4.43*	0.149	6176*	1692	2868
Clc1ccccc1-c1nnc2sc(-c3cccs3)nn12	-0.0913	·	10.7*	-0.0516	14324*	1788	4852*
CCOC(=O)N1CCC(NC(=O)c2cc3c(-c4ccc(OC)c(OC)c4)nn(C)c3s2)CC1	3.18	·	-2.42	-0.677	·	·	·
CC(=O)Nc1cc2c(cc1C(=O)c1ccccc1)OCCO2	-1.23	·	6.34*	-0.313	8592*	1552	3136*
Cc1noc(C)c1CSc1nc2sc(C)c(C)c2c(=O)n1C1CCCC1	-0.687	-30.3	10.5*	0.287	13364*	1472	5220*
CCOC(=O)C(C)Sc1nc(-c2ccc(OC)cc2)nc2c1c(=O)n(C)c(=O)n2C (configuration not stated)	-0.0834	·	-1.9	0.0157	·	·	·
Cn1c(=O)c2c(SCc3ccccc3)nc(-c3ccco3)nc2n(C)c1=O	0.22	·	3.25*	-0.265	12880*	1832	3356
COCCn1c(SCC(=O)Nc2sc(C)c(C)c2C#N)nnc1C(C)C	0.896	8.0	0.664	-0.229	·	·	·
Cn1ncc2c(NCc3ccccc3)ncnc21	0.344	-12.4	1.49	0.614	·	·	·
O=S1(=O)N=C(N2CCCc3ccccc32)c2ccccc21	-0.433	31.8	0.932	-0.354	·	·	·
N#CC1=C(N)Oc2n[nH]c(-c3cccs3)c2C1C1CCCCC1 (configuration not stated)	·	-41.2	·	·	·	·	·
Cc1cc(C)nc(SCC(=O)N2CCCCC2)n1	-1.45	44.9	2.88*	-0.203	5424*	1632	2288
Nc1nc(SCC(=O)N2CCCc3ccccc32)n(-c2ccccc2)n1	-1.01	·	-0.0211	0.0716	·	·	·
CCOCCCNC(=O)c1cc2c(=O)n3cccc(C)c3nc2n1C	0.898	·	0.545	0.0348	·	·	·
CCCn1c(N2CCN(Cc3cccc(C)c3)CC2)nc2c1c(=O)[nH]c(=O)n2C	2.12	-0.5	0.225	-0.885	·	·	·
CC1C=Cc2ccccc2N1C(=O)c1ccccc1 (configuration not stated)	-0.452	31.3	4*	-0.238	9976*	1476	2980
CCCN1C(=O)c2ccccc2NC1c1ccc(OC)cc1O (configuration not stated)	-0.913	·	4.45*	-1.34	4884	1664	4772
SMILES	M1 agonist	mHtt clearance	D1 allo mod	M1 antag	D1 PAM confirm	D1 ag no DA	Isoprot counter
O=C(Cn1nc(C(F)(F)F)c2c1CCC2)N1CCN(c2ccccc2)CC1	-0.0289	·	-0.406	0.282	·	·	·
CCOC(=O)c1cc(-c2ccc(C)o2)nn1CCC#N	1.31	·	5.56*	-0.0204	19640*	1728	3844*
CC(C)Oc1ccc(N2CC(C(=O)Nc3ccc4c(c3)OCO4)CC2=O)cc1 (configuration not stated)	-0.213	·	-0.0098	0.122	·	·	·
CCOC(=O)c1c(C2COc3ccccc3O2)csc1NC(=O)c1ccccc1 (configuration not stated)	·	17.1	·	·	·	·	·
CCC(=O)Nc1cc2c(cc1C(=O)CC)OCCO2	0.379	·	13.6*	-2.03	12916*	1684	4012*
C=CCNc1ncnc2c1cnn2-c1ccc(C)cc1C	0.133	·	-1.27	-0.105	·	·	·
Cc1ccccc1-c1nc(-c2cccnc2)no1	1.38	-42.1	0.211	0.287	·	·	·
N#Cc1ccccc1Cn1c(=O)n(Cc2ccc(C(=O)NCc3ccco3)cc2)c(=O)c2sccc21	-0.45	·	15.7*	0.766	10644*	1632	3284*
CCn1cc(C(=O)NCc2ccc3c(c2)OCO3)c(=O)c2cc(S(=O)(=O)N3CCOCC3)ccc21	-0.0627	·	3.7*	-0.109	10664*	1608	3524*
CCOC(=O)Cc1nnc(NC(=O)CSc2nnc3c4ccccc4n(C(C)C)c3n2)s1	-1.72	·	7.5*	0.307	11008*	1700	4008*
FC(F)(F)c1cc(-c2ccco2)nc(-n2nc(C(F)(F)F)cc2C2CC2)n1	0.678	·	5.25*	0.0444	5828	1672	3760*
CCOc1ccc(NC(=O)CSc2nc(C)c3c(c2C#N)CCCC3)cc1	·	-29.0	·	·	·	·	·
CCOCCn1c(CN2CCOCC2)nc2c1c(=O)[nH]c(=O)n2C	-1.51	·	-0.374	0.212	·	·	·
COc1ccc(CN2CCCCC2C(=O)Nc2ccc(OC)c(OC)c2)cc1OC (configuration not stated)	0.0212	-3.4	7.19*	0.761	14900*	1604	3784*
COc1cccc(-c2cc(C(F)(F)F)nc(NCc3ccco3)n2)c1	0.0425	-19.3	3.01*	0.746	7368*	·	2868*
c1ccc(-c2nn3c(-c4ccccc4)nnc3s2)cc1	0.0797	·	6.25*	1.12	14100*	1944	3208
Cn1nc(-c2ccc(Cl)cc2)c2cc(C(=O)N3CCOCC3)sc21	0.605	-33.4	0.726	0.236	·	·	·
CC1SCCN1S(=O)(=O)c1ccc2ccccc2c1 (configuration not stated)	·	34.9	·	·	·	·	·
COc1ccc(CCNc2oc(-c3ccco3)nc2C#N)cc1	0.255	-7.8	3.84	-0.246	·	·	·
CCc1nc(C)c(C#N)c2cc(OC)c(OC)cc12	-0.0828	-54.6	4.44*	0.593	11084*	1576	4356*
C=CCn1c(N)c(C(=O)OC(C)(C)C)c2nc3ccccc3nc21	1.24	·	4.65	-0.264	·	·	·
COc1cc(OC)nc(NC(=O)CSc2nnc(-c3ccccc3)n2C2CCCCC2)n1	-2.08	·	0.955	1.08	·	·	·
O=C(c1ccc2c(=O)n(C3CCCC3)c(=S)[nH]c2c1)N1CCc2ccccc21	·	-6.5	·	·	·	·	·
Cc1c(C(=O)NCc2cccnc2)oc2ccc(S(=O)(=O)N3CCCCC3)cc12	2.06	0.3	-0.448	-0.365	·	·	·
COc1ccccc1-c1noc(-c2ccccc2C(=O)Nc2ccccc2)n1	0.233	·	-1.04	0.22	·	·	·
COC(=O)c1cn(-c2ccccc2)nc1C(=O)OC	-0.42	·	18.3*	0.135	20700*	1688	4544*
C1=Nc2c(NCc3ccccc3)ncnc2Oc2ccccc21	0.746	13.8	7.98*	-0.111	10088*	1584	4088*
COCCCNC(CC(=O)Nc1ccc(N(C)C)cc1)C(=O)O (configuration not stated)	-0.925	·	-0.642	0.229	·	·	·
CCc1cccc2c(C(=O)COC(=O)c3nn(C)c(=O)c4ccccc34)c[nH]c12	·	-32.9	·	·	·	·	·
